Screening results from PubChem.
NOMO-1 viab = STK33 inhibitor candidate reducing NOMO-1 cell viability. 37,000 compounds, 7.5% hits. inhibition, % (test concentration not listed). AID 2330. NOMO-1 AML viability, CellTiter-Glo luminescence, 72 h; in the data active = inhibition above about 80%; inconclusive = no clear call, values can overlap the other calls
MITF inh = MITF inhibition. TRPM1 promoter luciferase, luminescence, 24 h. 37,000 compounds, 0.28% hits. inhibition, % (no concentration beside the values); in the data active = inhibition above about 85%; inconclusive = no clear call, values can overlap the other calls; inactive = below about 68%;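 also: human melanocyte line stably carrying TRPM1 promoter luciferase reporter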
Hedgehog inh = Sonic Hedgehog pathway inhibition; Shh-LIGHT2 Gli-luciferase reporter, 30 h; 22,000 compounds, 2.1% hits; inhibition, % (concentration not given with the values);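 active = mean inhibition across valid replicates above about 65%, limit read from the data; inconclusive = mean under the limit, yet half or more replicates past it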;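 also: pathway switched on by Shh-conditioned medium diluted 1 in 25 in low serum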
PD-1 reversal = activators reversing PD-1 mediated T-cell inhibition; 29,000 tested, under 10 active; activation, % (test concentration not listed); primary human CD4 T cells, PD-L1 beads, CellTiter-Glo 96 h; AID 2316; call rule not given here
A number is an active result; . = inactive; ? = inconclusive; / = no result given. Compounds with a hit are over-represented: about 8.1% of the library has one in this group of screens.

SMILES	NOMO-1 viab	MITF inh	Hedgehog inh	PD-1 reversal
C[C@@H]1CN([C@@H](C)CO)C(=O)c2cccc(NC(=O)C3CCOCC3)c2O[C@H]1CN(C)C(=O)Nc1ccccc1	.	.	.	.
C[C@@H]1CCCCO[C@H](CN(C)Cc2ccc(C(=O)Nc3ccccc3N)cc2)[C@@H](C)CN([C@H](C)CO)C(=O)c2cc(NS(=O)(=O)c3ccc(Cl)cc3)ccc2O1	127	.	/	.
CN1C(=O)[C@@]2(Cc3ccccc3)SSS[C@]1(CO)C(=O)N2C	108.4	91.0	70.2	.
C[C@@H]1CN([C@@H](C)CO)C(=O)c2cccc(NC(=O)Nc3ccc4c(c3)OCO4)c2O[C@H]1CN(C)Cc1ccc(Cl)c(Cl)c1	102	.	.	.
Cc1ccc(C(=O)NC2(C(F)(F)F)C(=O)N(Cc3ccccn3)C3=C2C(=O)CC(C)(C)C3)cc1 (stereo unspecified)	.	.	/	.
C[C@@H]1CN([C@@H](C)CO)C(=O)c2cccc(NS(=O)(=O)c3ccccc3)c2O[C@@H]1CN(C)Cc1ccc(-c2ccccc2)cc1	98	.	.	.
COc1ccc(S(=O)(=O)Nc2ccc3c(c2)CC(=O)N([C@H](C)CO)C[C@@H](C)[C@@H](CN(C)S(=O)(=O)c2ccccc2)O3)cc1	.	.	.	.
C[C@@H]1CN([C@@H](C)CO)C(=O)c2cc(NC(=O)Nc3ccc(C(F)(F)F)cc3)ccc2O[C@H]1CN(C)Cc1ccc(-c2ccccc2)cc1	118.1	.	.	/
C[C@@H]1CN([C@@H](C)CO)C(=O)c2cc(NS(=O)(=O)c3ccc(Cl)cc3)ccc2O[C@@H]1CN(C)Cc1ccc(C(=O)Nc2ccccc2N)cc1	110	.	/	.
C[C@@H]1CN([C@H](C)CO)C(=O)Cc2cc(NC(=O)Nc3ccc(F)cc3)ccc2O[C@@H]1CN(C)CC1CCCCC1	100	.	/	.
C[C@@H]1CN([C@H](C)CO)C(=O)Cc2cc(NC(=O)Nc3ccccc3)ccc2O[C@@H]1CN(C)CC1CCCCC1	104	.	/	.
O=c1cc(-c2ccccc2)oc2ccccc12	.	.	.	.
C[C@H]1CN([C@@H](C)CO)C(=O)Cc2cc(NS(=O)(=O)c3ccc(Cl)cc3)ccc2O[C@H]1CN(C)CC1CC1	.	.	/	.
CN[C@H]1CC[C@@H](c2ccc(Cl)c(Cl)c2)c2ccccc21	107.1	.	/	/
C[C@H]1CN([C@@H](C)CO)C(=O)Cc2cc(NC(=O)Nc3cccc4ccccc34)ccc2O[C@@H]1CN(C)Cc1ccc(C(=O)Nc2ccccc2N)cc1	.	.	/	.
CNC[C@@H]1Oc2ccc(NS(=O)(=O)c3ccccc3)cc2C(=O)N([C@H](C)CO)C[C@H]1C	.	.	.	.
O=C(Nc1ccccc1)c1ccc(S(=O)(=O)c2cccc(S(=O)(=O)N3CCOCC3)c2)cc1	.	.	/	.
C[C@H]1CN([C@@H](C)CO)C(=O)Cc2cc(NC(=O)C3CCCCC3)ccc2O[C@H]1CN(C)CC1CCCCC1	.	.	.	.
COc1ccc(NC(=O)Nc2ccc3c(c2)CC(=O)N([C@@H](C)CO)C[C@H](C)[C@H](CN(C)S(=O)(=O)c2ccc(C)cc2)O3)cc1	128	.	.	/
Nc1nc(Cl)nc2c1ncn2C1C[C@@H](O)C(CO)O1 (stereo partly specified)	98	.	72	.
CC(C)NC(=O)Nc1cccc2c1O[C@@H](CN(C)CC1CC1)[C@H](C)CN([C@@H](C)CO)C2=O	.	.	.	.
C[C@@H]1CN([C@@H](C)CO)C(=O)c2cccc(NC(=O)c3nc4ccccc4s3)c2O[C@H]1CN(C)C(=O)Nc1ccc(C(F)(F)F)cc1	.	.	.	.
C[C@H]1CN([C@@H](C)CO)C(=O)c2cccc(NS(=O)(=O)c3ccc(F)cc3)c2O[C@@H]1CN(C)Cc1ccc(C(=O)Nc2ccccc2N)cc1	94	.	/	.
Cc1c(S(=O)(=O)c2ccc(Cl)cc2)csc1C(=O)N(c1ccccc1)S(C)=O (stereo unspecified)	.	.	88	.
CCOC(=O)c1ccc(NC(=O)Cn2nc([N+](=O)[O-])c(Br)c2C)cc1	.	.	/	/
SMILES	NOMO-1 viab	MITF inh	Hedgehog inh	PD-1 reversal
C[C@@H]1CN([C@H](C)CO)C(=O)c2cccc(NS(=O)(=O)c3ccc(Cl)cc3)c2O[C@@H]1CN(C)Cc1ccc(C(=O)Nc2ccccc2N)cc1	126	.	/	.
C[C@H](CO)N1C[C@H](C)[C@@H](CN(C)C(=O)Nc2ccc(C(F)(F)F)cc2)Oc2ccc(NC(=O)Nc3ccc(F)cc3)cc2C1=O	.	.	.	.
C[C@@H]1CN([C@@H](C)CO)C(=O)Cc2cc(NC(=O)NC3CCCCC3)ccc2O[C@@H]1CN(C)C(=O)Nc1ccc(C(F)(F)F)cc1	.	.	.	.
C[C@H]1CN([C@@H](C)CO)C(=O)c2cccc(NC(=O)Nc3cccc4ccccc34)c2O[C@H]1CN(C)C(=O)Nc1ccc(C(F)(F)F)cc1	109.5	.	.	.
C[C@@H]1CN([C@H](C)CO)C(=O)Cc2cc(NC(=O)Nc3ccc4c(c3)OCO4)ccc2O[C@@H]1CN(C)S(=O)(=O)c1ccc(F)cc1	.	.	.	.
COc1ccc(S(=O)(=O)Nc2ccc3c(c2)C(=O)N([C@@H](C)CO)C[C@H](C)[C@H](CN(C)Cc2ccc(Cl)c(Cl)c2)O3)cc1	93	.	.	.
Cc1cccc(C2=NC(C(F)(F)F)(C(F)(F)F)c3c(n(C)c(=O)n(C)c3=O)N2)c1	.	.	.	.
COc1ccc(NC(=O)Nc2ccc3c(c2)CC(=O)N([C@@H](C)CO)C[C@H](C)[C@@H](CN(C)S(=O)(=O)c2ccc(Cl)cc2)O3)cc1	.	.	74	.
CCOc1ccc(Cl)cc1S(=O)(=O)n1cnc2ccccc21	114	.	/	/
C[C@@H]1CN([C@@H](C)CO)C(=O)c2cc(NC(=O)Nc3ccc4c(c3)OCO4)ccc2O[C@H]1CN(C)Cc1ccc(C(=O)Nc2ccccc2N)cc1	.	.	/	.
COc1ccc(NC(=O)Nc2ccc3c(c2)C(=O)N([C@@H](C)CO)C[C@H](C)[C@@H](CN(C)S(=O)(=O)c2ccc(C)cc2)O3)cc1	.	.	/	/
C[C@@H]1CN([C@H](C)CO)C(=O)Cc2cc(NC(=O)Nc3ccc(C(F)(F)F)cc3)ccc2O[C@H]1CN(C)Cc1ccc(C(F)(F)F)cc1	94	.	.	.
COc1ccc(C(=O)N2c3ccccc3CCc3ccccc32)cc1	104	.	.	.
Cc1ccc(S(=O)(=O)Nc2cccc3c2O[C@@H](CN(C)S(=O)(=O)c2ccc(Cl)cc2)[C@H](C)CN([C@H](C)CO)C3=O)cc1	.	.	.	.
C=C1C(=O)O[C@H]2C3=C(C)CCC[C@]3(C)C(=O)C[C@@H]12	121	.	76	.
C[C@H]1CN([C@@H](C)CO)C(=O)c2cc(NC(=O)Nc3ccc(F)cc3)ccc2O[C@@H]1CN(C)C(=O)Nc1ccc(C(F)(F)F)cc1	.	.	.	.
C[C@@H]1CN([C@H](C)CO)C(=O)Cc2cc(NC(=O)CCC(F)(F)F)ccc2O[C@@H]1CN(C)Cc1ccc(Cl)c(Cl)c1	116	.	.	.
COc1ccc(S(=O)(=O)Nc2ccc3c(c2)CC(=O)N([C@@H](C)CO)C[C@H](C)[C@@H](CN(C)CC2CCCCC2)O3)cc1	109	.	.	/
CC(C)NC(=O)Nc1ccc2c(c1)CC(=O)N([C@H](C)CO)C[C@@H](C)[C@H](CN(C)C(=O)NC(C)C)O2	.	.	.	/
